From the supplement of paper PMC11732987, “Enantioselective OTUD7B fragment discovery through chemoproteomics screening and high-throughput optimisation” (Communications Chemistry, 2025)

How the values were obtained:
Experiment in all cases: log2 ratio of Biotin-Ahx-Ub-VS probe labelling (fragment/DMSO); higher = less target engagement (more negative = stronger competition), active = hit call of the paper (q ≤ 0.05, log2 ratio ≤ -1)
Conditions in all cases: compound concentration: 200 uM; treatment time: 3 h
[1] = target: USP34 (UniProt Q70CQ2)
Sequence of USP34 (Q70CQ2 whole entry, the tested form may be a part): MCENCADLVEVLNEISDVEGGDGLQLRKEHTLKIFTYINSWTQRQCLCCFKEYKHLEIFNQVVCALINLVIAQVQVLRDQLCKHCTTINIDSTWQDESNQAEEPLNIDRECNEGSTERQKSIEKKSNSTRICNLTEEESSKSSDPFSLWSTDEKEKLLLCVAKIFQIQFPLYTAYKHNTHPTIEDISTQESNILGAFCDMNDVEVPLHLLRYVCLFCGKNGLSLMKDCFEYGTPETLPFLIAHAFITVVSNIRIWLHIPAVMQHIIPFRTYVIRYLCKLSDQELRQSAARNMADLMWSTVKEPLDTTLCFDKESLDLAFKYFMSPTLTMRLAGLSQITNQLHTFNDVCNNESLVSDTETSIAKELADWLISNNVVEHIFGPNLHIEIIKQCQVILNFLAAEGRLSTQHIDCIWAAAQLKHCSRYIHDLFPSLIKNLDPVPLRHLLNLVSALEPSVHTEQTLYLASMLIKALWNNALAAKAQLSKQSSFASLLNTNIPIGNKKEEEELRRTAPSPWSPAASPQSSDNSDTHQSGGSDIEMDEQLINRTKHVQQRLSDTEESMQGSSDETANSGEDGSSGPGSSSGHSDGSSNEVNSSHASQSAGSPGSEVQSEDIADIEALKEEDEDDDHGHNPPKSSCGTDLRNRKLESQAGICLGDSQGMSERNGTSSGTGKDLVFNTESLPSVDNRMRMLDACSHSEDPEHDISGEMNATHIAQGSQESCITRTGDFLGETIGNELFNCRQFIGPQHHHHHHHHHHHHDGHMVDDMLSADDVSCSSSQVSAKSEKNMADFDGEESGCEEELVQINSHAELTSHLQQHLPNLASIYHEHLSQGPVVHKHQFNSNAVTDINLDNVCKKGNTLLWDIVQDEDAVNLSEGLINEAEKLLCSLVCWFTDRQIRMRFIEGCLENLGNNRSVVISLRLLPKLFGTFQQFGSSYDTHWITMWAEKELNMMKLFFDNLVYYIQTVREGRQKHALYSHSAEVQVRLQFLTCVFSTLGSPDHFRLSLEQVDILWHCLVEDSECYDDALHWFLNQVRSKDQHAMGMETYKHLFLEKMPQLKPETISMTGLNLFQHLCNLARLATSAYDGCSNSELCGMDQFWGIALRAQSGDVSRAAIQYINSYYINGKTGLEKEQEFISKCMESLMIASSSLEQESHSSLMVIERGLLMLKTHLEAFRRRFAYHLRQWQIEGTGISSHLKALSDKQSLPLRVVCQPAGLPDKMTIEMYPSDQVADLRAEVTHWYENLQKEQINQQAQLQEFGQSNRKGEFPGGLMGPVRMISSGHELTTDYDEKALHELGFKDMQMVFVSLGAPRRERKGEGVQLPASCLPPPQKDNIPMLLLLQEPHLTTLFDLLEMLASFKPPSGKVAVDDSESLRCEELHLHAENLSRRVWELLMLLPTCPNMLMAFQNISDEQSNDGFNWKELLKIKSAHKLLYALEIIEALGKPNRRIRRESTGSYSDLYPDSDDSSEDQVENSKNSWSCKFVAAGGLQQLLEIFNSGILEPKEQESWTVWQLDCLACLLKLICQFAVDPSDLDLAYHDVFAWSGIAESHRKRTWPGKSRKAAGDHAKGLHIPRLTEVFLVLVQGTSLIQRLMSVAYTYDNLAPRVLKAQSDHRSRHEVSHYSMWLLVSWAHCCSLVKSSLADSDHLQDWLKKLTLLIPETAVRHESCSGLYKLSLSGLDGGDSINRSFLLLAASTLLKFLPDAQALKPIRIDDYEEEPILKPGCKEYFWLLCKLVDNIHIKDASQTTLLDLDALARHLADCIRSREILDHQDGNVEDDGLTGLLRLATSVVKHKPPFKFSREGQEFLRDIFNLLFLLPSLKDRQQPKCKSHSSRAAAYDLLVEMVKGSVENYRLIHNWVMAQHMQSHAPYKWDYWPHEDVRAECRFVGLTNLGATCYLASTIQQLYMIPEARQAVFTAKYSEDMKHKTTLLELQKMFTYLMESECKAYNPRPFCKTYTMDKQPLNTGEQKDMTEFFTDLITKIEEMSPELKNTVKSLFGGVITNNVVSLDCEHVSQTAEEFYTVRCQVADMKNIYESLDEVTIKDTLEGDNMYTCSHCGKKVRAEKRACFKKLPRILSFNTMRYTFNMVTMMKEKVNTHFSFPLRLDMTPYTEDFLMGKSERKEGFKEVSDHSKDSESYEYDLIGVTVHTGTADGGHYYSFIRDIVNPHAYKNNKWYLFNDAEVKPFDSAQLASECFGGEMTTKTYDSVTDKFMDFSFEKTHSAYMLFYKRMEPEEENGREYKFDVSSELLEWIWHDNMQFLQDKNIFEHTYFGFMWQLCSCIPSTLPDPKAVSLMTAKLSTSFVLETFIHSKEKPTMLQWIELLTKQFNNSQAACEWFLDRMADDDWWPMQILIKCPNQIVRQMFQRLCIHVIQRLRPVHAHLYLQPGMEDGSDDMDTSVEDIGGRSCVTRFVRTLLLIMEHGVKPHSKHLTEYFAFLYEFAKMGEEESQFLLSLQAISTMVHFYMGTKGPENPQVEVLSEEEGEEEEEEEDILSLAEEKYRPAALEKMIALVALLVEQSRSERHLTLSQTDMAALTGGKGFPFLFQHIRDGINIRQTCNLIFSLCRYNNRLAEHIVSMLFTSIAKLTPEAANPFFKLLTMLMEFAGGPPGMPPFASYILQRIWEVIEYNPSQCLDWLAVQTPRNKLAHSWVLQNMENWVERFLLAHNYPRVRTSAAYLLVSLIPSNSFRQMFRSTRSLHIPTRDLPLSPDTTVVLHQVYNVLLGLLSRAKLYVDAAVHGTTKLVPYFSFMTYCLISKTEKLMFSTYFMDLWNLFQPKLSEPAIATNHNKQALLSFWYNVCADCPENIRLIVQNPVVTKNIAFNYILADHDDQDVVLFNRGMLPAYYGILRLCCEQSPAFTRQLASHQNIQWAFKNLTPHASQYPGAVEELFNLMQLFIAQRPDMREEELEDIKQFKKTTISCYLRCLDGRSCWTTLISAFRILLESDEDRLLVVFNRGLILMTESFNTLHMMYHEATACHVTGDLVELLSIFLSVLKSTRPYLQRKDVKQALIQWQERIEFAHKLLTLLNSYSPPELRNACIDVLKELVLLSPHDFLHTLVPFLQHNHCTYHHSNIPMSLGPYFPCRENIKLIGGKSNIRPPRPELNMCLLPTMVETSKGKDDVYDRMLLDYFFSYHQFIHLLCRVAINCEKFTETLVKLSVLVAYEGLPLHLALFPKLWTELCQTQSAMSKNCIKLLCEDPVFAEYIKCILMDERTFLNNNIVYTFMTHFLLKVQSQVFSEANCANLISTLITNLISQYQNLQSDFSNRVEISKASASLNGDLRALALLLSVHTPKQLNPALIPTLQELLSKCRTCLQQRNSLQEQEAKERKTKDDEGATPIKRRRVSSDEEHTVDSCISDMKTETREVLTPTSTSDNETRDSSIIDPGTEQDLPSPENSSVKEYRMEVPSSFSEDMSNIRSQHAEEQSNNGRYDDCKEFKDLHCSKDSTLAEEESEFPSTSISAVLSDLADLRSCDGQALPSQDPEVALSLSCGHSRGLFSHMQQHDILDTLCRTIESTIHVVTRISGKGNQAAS
Summary of the method: (§1)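 The table lists average log2 ratios of fragment over vehicle, from an unpaired t-test on global-median-normalised Spectronaut label-free quantities. Proteins with ≥2 unique peptides were used. Samples were HEK293T lysate (495 µg) treated in triplicate with fragment at 200 µM or vehicle for 3 h, then with Biotin-Ahx-Ub-VS (0.5 µM final) for 1 h, with labelled DUBs NeutrAvidin-enriched and run by diaPASEF LC-MS/MS.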

[2] = target: T1, USP36 (UniProt Q9P275)
T1 sequence (whole entry): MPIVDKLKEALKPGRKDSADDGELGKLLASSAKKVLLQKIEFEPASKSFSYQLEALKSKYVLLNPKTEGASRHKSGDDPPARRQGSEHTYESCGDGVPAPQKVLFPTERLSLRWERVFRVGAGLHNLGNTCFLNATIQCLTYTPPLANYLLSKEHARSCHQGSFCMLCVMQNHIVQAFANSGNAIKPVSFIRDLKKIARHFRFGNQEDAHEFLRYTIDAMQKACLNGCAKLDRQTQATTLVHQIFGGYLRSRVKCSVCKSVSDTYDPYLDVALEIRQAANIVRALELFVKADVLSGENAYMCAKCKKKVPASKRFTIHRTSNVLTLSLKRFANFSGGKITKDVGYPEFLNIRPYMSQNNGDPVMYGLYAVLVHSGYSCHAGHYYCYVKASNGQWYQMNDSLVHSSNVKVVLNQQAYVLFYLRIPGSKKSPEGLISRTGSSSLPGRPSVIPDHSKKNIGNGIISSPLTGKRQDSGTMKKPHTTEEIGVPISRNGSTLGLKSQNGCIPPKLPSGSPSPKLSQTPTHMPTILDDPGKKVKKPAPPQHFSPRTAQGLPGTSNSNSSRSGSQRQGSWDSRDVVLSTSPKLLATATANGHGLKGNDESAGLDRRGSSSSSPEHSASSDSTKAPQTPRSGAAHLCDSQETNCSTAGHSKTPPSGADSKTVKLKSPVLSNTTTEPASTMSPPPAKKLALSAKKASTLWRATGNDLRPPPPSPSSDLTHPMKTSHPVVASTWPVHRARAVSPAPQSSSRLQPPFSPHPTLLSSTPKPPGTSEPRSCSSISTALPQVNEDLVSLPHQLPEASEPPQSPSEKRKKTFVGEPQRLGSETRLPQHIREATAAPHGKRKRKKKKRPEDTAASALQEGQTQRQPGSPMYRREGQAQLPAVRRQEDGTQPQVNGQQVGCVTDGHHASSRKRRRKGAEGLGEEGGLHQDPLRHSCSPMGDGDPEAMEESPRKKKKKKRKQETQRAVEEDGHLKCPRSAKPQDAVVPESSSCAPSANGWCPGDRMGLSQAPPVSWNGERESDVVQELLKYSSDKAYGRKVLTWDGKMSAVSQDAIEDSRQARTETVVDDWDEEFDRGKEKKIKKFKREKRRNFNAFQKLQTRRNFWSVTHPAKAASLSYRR
Summary of the method: as §1

[3] = target: T2, USP38 (UniProt Q8NB14)
T2 sequence (whole entry): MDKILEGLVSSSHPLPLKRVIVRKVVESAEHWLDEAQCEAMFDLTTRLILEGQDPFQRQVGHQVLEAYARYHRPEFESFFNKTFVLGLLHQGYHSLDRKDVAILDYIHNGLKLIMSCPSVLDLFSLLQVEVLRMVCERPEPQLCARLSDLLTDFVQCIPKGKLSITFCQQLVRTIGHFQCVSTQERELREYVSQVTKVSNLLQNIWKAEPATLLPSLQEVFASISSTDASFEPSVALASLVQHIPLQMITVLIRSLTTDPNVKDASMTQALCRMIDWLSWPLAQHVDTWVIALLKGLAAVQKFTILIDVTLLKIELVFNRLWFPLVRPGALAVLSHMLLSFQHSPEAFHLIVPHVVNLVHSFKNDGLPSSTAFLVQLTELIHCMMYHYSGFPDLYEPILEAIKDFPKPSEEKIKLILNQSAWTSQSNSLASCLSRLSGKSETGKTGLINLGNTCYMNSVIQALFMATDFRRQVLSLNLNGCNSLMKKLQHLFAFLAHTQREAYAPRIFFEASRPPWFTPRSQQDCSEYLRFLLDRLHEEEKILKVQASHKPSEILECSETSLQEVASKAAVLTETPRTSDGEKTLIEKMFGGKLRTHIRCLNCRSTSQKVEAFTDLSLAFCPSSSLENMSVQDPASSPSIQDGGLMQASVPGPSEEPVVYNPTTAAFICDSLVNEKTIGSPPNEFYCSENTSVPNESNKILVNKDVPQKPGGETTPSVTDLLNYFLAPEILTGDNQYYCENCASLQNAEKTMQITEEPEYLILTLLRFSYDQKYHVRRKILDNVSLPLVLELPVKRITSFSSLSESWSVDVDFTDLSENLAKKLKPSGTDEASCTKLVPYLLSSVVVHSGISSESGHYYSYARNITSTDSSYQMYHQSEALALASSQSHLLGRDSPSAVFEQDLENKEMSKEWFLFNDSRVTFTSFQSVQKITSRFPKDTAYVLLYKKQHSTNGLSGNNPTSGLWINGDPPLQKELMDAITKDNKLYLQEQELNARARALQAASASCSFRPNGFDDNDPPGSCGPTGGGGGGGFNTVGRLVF
Summary of the method: as §1

[4] = target: T3, USP39 (UniProt Q53GS9)
T3 sequence (whole entry): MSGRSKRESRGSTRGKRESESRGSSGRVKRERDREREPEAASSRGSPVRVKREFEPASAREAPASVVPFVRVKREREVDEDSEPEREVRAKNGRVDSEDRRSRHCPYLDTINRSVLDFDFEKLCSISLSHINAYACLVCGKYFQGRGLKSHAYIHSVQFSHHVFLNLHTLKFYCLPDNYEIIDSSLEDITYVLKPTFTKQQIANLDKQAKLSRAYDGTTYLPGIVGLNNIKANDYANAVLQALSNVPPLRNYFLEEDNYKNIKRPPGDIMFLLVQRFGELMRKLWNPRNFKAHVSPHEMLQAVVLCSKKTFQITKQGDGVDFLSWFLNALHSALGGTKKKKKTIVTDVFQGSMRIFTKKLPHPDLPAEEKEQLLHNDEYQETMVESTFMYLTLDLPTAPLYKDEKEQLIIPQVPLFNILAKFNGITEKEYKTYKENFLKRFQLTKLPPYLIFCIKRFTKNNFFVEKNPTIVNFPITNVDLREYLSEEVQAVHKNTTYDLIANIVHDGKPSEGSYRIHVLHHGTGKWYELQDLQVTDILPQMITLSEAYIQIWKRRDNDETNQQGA
Summary of the method: as §1

[5] = target: T4, USP4 (UniProt Q13107)
T4 sequence (whole entry): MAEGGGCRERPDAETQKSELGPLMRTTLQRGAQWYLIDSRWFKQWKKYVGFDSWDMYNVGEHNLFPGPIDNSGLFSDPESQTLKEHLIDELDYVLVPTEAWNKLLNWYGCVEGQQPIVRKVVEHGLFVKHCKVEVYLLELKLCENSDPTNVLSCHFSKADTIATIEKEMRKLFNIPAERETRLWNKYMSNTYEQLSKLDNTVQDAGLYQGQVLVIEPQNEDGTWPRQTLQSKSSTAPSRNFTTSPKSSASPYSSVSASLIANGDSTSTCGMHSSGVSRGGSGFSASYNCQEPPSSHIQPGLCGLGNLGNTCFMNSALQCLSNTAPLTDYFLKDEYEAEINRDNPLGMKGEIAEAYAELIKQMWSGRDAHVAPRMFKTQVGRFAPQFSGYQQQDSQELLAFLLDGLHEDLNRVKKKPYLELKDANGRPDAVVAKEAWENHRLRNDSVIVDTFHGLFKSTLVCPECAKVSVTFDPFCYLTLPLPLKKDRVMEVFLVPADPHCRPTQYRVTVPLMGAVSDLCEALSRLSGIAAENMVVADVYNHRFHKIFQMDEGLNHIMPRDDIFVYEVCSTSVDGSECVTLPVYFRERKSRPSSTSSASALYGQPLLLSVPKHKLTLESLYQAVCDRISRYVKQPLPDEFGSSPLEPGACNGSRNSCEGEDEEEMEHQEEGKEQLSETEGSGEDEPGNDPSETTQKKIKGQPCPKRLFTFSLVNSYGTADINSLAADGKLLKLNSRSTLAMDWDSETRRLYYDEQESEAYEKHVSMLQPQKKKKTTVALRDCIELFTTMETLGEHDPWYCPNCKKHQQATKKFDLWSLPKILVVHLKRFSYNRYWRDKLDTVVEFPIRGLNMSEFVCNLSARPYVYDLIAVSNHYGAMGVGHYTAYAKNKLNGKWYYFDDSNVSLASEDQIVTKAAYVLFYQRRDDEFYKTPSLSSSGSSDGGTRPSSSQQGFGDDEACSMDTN
Summary of the method: as §1

Measured: log2 ratio of Biotin-Ahx-Ub-VS probe labelling

O=C(CCl)N1CCOC2(CCC2)CC1
inactive: [1] -0.139 | [2] -0.163 | [3] -0.056 | [4] 0.138 | [5] -0.409
